The source made the active and inactive calls.
Tests used:
[1] = test system: PRMT1 (protein arginine N-methyltransferase 1); test: small molecules binding arginine methyltransferase PRMT1 – biochemical, small-molecule microarray, 635 nm fluorescence, primary screen (AID 1088); details: higher = more signal;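 also: binding of Prmt1 protein to compounds spotted on small-molecule microarray slides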
[2] = growth effects on S. cerevisiae YJM789 – YJM789 clinical isolate, OD600, 24 h, basal, primary screen (AID 1089); details: higher = more signal, called active from +8 up or from −8 down;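 also: growth of clinical yeast isolate S. cerevisiae YJM 789 seeded 1000 cells per well; test concentration not given here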
[3] = S. pombe growth modifiers, basal conditions – strain 972, OD600, 24 h, no modulator, primary screen (AID 1090);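 also: basal condition with compound alone and no growth modifier present; test concentration not given here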; details: S. pombe 972 growth, higher = more signal, called active from +8 up or from −8 down
[4] = budding yeast growth modifiers under rapamycin – strain BY4716, OD600, 96 h, primary screen (AID 1091); also: test concentration not given here; details: S. cerevisiae BY4716 + rapamycin, higher = more signal, called active from +8 up or from −8 down
[5] = target: Torsin-1A-interacting protein 2 (Homo sapiens) (UniProt Q8NFQ8); test: small molecules binding lysate-expressed LULL1 – cell lysate, human LULL1 lysate, 635/667 nm fluorescence, primary screen (AID 1092); details: small-molecule microarray, hLULL1 lysate binding, 635 nm fluorescence; higher = more signal;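 also: probe is lysate of COS7 cells overexpressing human LULL1; score merges per-feature 667 nm fluorescence with signal-to-noise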
[6] = optical density change of DRC41 E. coli – strain DRC41, OD650, 24 h, E. coli filamentation project, primary screen (AID 1093);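 also: MC1000 strain lacking acrAB efflux and sulA so SOS filamentation is blocked; test concentration not given here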; details: E. coli DRC41 growth, higher = more signal, called active from +8 up or from −8 down
[7] = probe aLefty2 binding to arrayed compounds – biochemical, biotinylated probe, 635/667 nm fluorescence, primary screen (AID 1094); details: small-molecule microarray, higher = more signal;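 also: score merges spot fluorescence near 667 nm with spot signal-to-noise ratio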
[8] = test system: Noggin (protein binding on small-molecule microarray); test: small molecules binding Noggin protein – biochemical, 635/667 nm fluorescence, primary screen (AID 1095); details: 635 nm fluorescence, higher = more signal;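 also: score merges 667 nm feature fluorescence with signal to noise over triplicate slides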
[9] = target: Neurogenic locus notch homolog protein 3 (Homo sapiens) (UniProt Q9UM47); test: small molecules binding NOTCH3 protein – biochemical, 635/667 nm fluorescence, primary screen (AID 1096); details: small-molecule microarray, 635 nm fluorescence, higher = more signal
[10] = probe aEGFR binding to arrayed compounds – biochemical, biotinylated probe, 635/667 nm fluorescence, primary screen (AID 1097); details: small-molecule microarray, higher = more signal;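 also: probe is a biotinylated anti-EGFR antibody binding compounds printed on slides; score combines fluorescence near 667 nm and signal to noise of each spot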

Torsin-1A-interacting protein 2 (Homo sapiens), sequence (Q8NFQ8 whole entry, looked up): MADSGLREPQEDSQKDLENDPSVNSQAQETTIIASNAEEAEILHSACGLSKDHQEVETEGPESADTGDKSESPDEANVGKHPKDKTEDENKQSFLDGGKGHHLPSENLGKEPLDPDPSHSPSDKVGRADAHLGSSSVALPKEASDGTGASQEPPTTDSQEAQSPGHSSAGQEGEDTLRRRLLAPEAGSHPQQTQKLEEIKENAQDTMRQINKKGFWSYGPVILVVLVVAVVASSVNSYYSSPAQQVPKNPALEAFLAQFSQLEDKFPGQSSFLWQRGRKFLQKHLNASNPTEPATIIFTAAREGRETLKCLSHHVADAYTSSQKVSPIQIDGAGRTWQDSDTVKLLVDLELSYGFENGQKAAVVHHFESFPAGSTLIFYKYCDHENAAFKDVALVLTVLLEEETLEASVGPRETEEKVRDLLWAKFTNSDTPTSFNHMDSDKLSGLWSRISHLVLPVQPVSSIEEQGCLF
Neurogenic locus notch homolog protein 3 (Homo sapiens), sequence (Q9UM47 whole entry, looked up): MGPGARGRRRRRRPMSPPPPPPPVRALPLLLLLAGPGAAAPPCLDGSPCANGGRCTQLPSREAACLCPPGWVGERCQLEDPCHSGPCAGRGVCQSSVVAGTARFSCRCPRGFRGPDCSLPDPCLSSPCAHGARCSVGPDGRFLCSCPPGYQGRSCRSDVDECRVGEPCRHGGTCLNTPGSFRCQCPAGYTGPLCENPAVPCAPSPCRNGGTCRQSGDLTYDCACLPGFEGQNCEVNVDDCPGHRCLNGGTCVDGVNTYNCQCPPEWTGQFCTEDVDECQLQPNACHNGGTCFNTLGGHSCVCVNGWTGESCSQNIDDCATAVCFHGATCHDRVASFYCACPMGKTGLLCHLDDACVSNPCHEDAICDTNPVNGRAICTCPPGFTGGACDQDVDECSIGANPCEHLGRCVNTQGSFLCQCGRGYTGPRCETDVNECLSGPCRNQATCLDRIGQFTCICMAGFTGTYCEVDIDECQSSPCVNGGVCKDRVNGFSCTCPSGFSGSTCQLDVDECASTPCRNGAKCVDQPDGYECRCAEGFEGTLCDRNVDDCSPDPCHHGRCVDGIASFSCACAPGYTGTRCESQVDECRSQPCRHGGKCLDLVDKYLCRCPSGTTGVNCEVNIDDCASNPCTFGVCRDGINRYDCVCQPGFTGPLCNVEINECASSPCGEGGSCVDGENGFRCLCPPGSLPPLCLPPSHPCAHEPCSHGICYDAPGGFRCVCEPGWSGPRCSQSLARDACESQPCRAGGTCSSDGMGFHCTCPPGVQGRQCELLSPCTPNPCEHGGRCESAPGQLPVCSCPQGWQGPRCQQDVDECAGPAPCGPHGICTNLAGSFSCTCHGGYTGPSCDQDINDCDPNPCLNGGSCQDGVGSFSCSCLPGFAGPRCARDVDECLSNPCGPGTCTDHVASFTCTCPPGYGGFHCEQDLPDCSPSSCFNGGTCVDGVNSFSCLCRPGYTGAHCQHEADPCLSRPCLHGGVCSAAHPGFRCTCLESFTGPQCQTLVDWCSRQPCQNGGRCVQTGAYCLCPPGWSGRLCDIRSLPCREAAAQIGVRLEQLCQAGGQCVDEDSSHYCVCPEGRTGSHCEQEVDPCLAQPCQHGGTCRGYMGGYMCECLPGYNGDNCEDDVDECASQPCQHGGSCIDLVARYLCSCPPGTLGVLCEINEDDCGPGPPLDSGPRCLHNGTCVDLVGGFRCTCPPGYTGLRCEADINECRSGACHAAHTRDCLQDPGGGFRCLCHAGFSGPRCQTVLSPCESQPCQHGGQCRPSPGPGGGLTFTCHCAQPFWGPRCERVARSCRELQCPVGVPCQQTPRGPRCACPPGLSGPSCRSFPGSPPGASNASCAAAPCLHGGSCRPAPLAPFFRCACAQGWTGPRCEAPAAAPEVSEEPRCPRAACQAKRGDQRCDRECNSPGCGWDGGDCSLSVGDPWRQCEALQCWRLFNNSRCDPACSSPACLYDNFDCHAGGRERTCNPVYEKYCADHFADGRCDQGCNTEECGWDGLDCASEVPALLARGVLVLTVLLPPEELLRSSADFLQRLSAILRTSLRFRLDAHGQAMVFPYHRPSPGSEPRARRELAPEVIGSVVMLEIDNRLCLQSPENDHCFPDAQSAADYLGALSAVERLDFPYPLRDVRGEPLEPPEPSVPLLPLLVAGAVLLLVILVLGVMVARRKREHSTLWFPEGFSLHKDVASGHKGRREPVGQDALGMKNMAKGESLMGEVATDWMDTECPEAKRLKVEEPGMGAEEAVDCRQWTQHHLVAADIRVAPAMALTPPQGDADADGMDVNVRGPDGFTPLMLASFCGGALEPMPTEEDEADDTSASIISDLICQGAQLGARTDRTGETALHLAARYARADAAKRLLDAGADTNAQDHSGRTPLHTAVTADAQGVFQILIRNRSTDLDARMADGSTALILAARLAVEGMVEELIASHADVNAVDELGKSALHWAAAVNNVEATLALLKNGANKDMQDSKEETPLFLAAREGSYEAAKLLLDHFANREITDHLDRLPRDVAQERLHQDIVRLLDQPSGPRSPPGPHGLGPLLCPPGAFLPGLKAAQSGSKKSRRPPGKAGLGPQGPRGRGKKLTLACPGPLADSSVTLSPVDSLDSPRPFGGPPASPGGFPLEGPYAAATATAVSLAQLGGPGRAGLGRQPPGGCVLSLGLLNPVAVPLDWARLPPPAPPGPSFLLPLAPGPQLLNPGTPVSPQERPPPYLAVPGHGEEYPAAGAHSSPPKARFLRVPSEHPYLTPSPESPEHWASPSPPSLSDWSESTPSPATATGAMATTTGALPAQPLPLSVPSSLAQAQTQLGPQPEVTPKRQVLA

Compound | composite z-score [1] | z-score [2] | z-score [3] | z-score [4] | composite z-score [5] | z-score [6] | composite z-score [7] | composite z-score [8] | composite z-score [9] | composite z-score [10]
C[C@@H]1ON(c2ccc(C(=O)OC(C)(C)C)cc2)[C@H](c2ccc(Br)cc2)[C@H]1C(=O)N1C(=O)OC[C@H]1Cc1ccccc1 | 1.53 | 0.689 (inactive) | 0.716 (inactive) | 0.71 (inactive) | 2.22 | 0.425 (inactive) | 0.149 | 0.633 | 1.08 | 0.0338
O=C1OC[C@@H](c2ccccc2)N2CC(/C=C/c3ccccc3)=CC12 (stereo not given in full) | -1.07 | 0.0482 (inactive) | -1.27 (inactive) | 0.321 (inactive) | -0.79 | 0.701 (inactive) | -0.158 | -1.37 | -0.0841 | -0.425
COCCOC(=O)N1C(=O)[C@@]2(c3cc(C#CC4(O)CCCCCC4)ccc31)[C@H](C(=O)N1CCCCCCC1)[C@H]1C(=O)O[C@H](c3ccccc3)[C@H](c3ccccc3)N1[C@@H]2c1ccc(OCCO)cc1 | 1.53 | 0.474 (inactive) | 0.638 (inactive) | 2.39 (inactive) | 3.7 | 1.82 (inactive) | 1.77 | 1.89 | 1.03 | 0.757
CCOC(=O)C[C@H]1[C@H](OC(=O)Cc2ccc3c(c2)OCO3)[C@@H](NC(=O)Cc2ccc(OC)cc2)c2cc(OCCCO)ccc2N1C(=O)c1ccccc1 | 1.26 | -0.13 (inactive) | 0.0145 (inactive) | 0.234 (inactive) | 1.37 | 1.26 (inactive) | -0.0846 | 0.0653 | 0.608 | 0.0032
CN(C)CCCN1C(=O)[C@@]2(c3ccc([N+](=O)[O-])cc3)CC(=O)N(CC34CC5CC(CC(C5)C3)C4)[C@@H]2c2ccc(CO)cc21 | 1.54 | 0.296 (inactive) | -0.505 (inactive) | -1.06 (inactive) | 3.29 | 0.304 (inactive) | -0.116 | -0.378 | 0.214 | -0.12
C=CCOC(=O)[C@@H]1[C@H]2C(=O)O[C@H](c3ccccc3)[C@H](c3ccccc3)N2[C@H](c2ccc(OCCOC(=O)[C@H]3C[C@H]4C(=O)N[C@@H](CC(C)C)C(=O)N4[C@H]3c3ccc(O)cc3)cc2)[C@@]12C(=O)Nc1ccc(I)cc12 | 1.54 | 0.157 (inactive) | 1.11 (inactive) | 2.65 (inactive) | 2.75 | 0.574 (inactive) | -0.0229 | 1.81 | 1.06 | 0.0582
CC(C)CNC(=O)[C@@]1(c2ccc([N+](=O)[O-])cc2)CC(=O)N(C2CCCCC2)[C@@H]1c1ccc(CO)cc1I | 0.935 | -0.579 (inactive) | 0.279 (inactive) | -0.143 (inactive) | 1.98 | -0.602 (inactive) | -0.0512 | 0.193 | 0.636 | -0.096
COc1ccc([Si](C)(C)[C@@H]2[C@@H](CCn3cc([C@H](O)c4ccccc4)nn3)O[C@]3(C(=O)N(Cc4ccc(N5CCOC5=O)cc4)c4ccccc43)[C@H]2C)cc1 | 1.55 | -0.113 (inactive) | 0.984 (inactive) | 2.04 (inactive) | 0.995 | 1.87 (inactive) | 0.047 | 1.01 | 1.12 | 0.0711
COCCOC(=O)N1C(=O)[C@@]2(c3cc(C#Cc4ccc(OC)cc4)ccc31)[C@H](C(=O)N1CCCCCCC1)[C@H]1C(=O)O[C@H](c3ccccc3)[C@H](c3ccccc3)N1[C@@H]2c1ccc(O)cc1 | 1.47 | -0.194 (inactive) | 0.318 (inactive) | 2.3 (inactive) | 1.79 | 0.551 (inactive) | 0.834 | 0.674 | 0.709 | 0.0577
COc1cc2c(cc1OC)CN(C(=O)[C@H]1[C@@H]3C(=O)O[C@@H](c4ccccc4)[C@@H](c4ccccc4)N3[C@@H](c3ccc(OCCO)cc3)[C@]13C(=O)Nc1ccc(C#CCCO)cc13)CC2 | 1.54 | 2.48 (inactive) | 1.55 (inactive) | 5.29 (inactive) | 2.87 | 0.314 (inactive) | 0.0448 | 1.14 | 1.06 | -0.0069
COC(=O)[C@@]1(Cc2ccc(OC)cc2)[C@H]2c3cc(C(=O)N(C)C)n(Cc4ccccc4)c3C[C@H]2CN1C(=O)c1ccccc1 | -0.0018 | 0.0364 (inactive) | -0.55 (inactive) | -1.42 (inactive) | 1.84 | -0.869 (inactive) | 0.0241 | 0.337 | 0.0263 | -0.254
CCCNC(=O)[C@@]1(c2ccc([N+](=O)[O-])cc2)CC(=O)N(C2CCCCC2)[C@@H]1c1ccc(CO)cc1I | 1.48 | -1.58 (inactive) | 0.503 (inactive) | 1.93 (inactive) | 2.52 | 0.422 (inactive) | -0.0649 | 1.5 | 0.976 | 0.0592
COCCCNC(=O)[C@@]1(Sc2ccc(C)cc2)CC(=O)N(Cc2cc(C(F)(F)F)cc(C(F)(F)F)c2)[C@@H]1c1ccc(CO)cc1 | 1.54 | -0.157 (inactive) | -1.51 (inactive) | -1.11 (inactive) | 1.46 | -0.296 (inactive) | -0.0927 | 1.6 | 0.715 | -0.0531
CC(C)(C)OC(=O)CC[C@]1(C(=O)O)N=C(c2ccc(OCCCO)cc2)O[C@H]1c1ccccc1 | -0.147 | -0.627 (inactive) | -0.573 (inactive) | -1.97 (inactive) | 2.2 | 0.461 (inactive) | -0.0226 | -0.0257 | 0.154 | -0.0485
COc1ccc([Si](C)(C)[C@H]2[C@H](CCn3cc([C@H](O)c4ccccc4)nn3)O[C@@]3(C(=O)N(Cc4ccc(N5CCC5=O)cc4)c4ccccc43)[C@@H]2C)cc1 | 1.57 | -0.509 (inactive) | 0.158 (inactive) | 2.14 (inactive) | 0.588 | 1.15 (inactive) | -0.184 | 1.05 | 0.698 | -0.0953
COc1ccc(NN2C(C(O)c3ccco3)C=CC3C(=O)N(C4CCCCC4)C(=O)C32)cc1 (stereo not given) | 1.56 | 0.0039 (inactive) | -0.134 (inactive) | 0.705 (inactive) | 3.06 | -0.465 (inactive) | 0.0405 | 0.89 | 1.03 | 0.191
O=C1C2C=CC(C(O)c3cc(C(F)(F)F)cc(C(F)(F)F)c3)N(Nc3ccc([N+](=O)[O-])cc3)C2C(=O)N1c1ccccc1 (stereo not given) | 1.54 | 0.527 (inactive) | 1.15 (inactive) | 33.4 (active) | 3.47 | -1.57 (inactive) | -0.0229 | 0.411 | 1.02 | 0.0149
CON(C)C(=O)C=C1C[C@@H](c2cccc(Cl)c2)O[C@@H](c2cccc(Cl)c2)O1 | 0.945 | 0.37 (inactive) | -0.873 (inactive) | 6.28 (inactive) | 0.989 | -0.168 (inactive) | -0.0309 | 0.407 | 0.121 | -0.0769
CN1C2C=C(CCCO)C(C3C(=O)N(C(N)=O)C(=O)C32)C1c1cccs1 (stereo not given) | 0.613 | 1.06 (inactive) | 1.1 (inactive) | 0.689 (inactive) | 0.502 | 0.155 (inactive) | 0.89 | -0.23 | -0.658 | 0.976

Reference: PubChem BioAssay
